# In PubChem BioAssay (EPA / NIEHS):
# Inconclusive results are not listed. The source made the active and inactive calls. The calls were made as follows: active = hit-call score of the fitted dose curve at least 0.9, where 1 is the maximum; inconclusive = response in the unintended direction; inactive = score below 0.9.
# Assay: Tanguay_ZF_120hpf_OTIC_legacy: (Legacy) Oregon State University Tanguay Lab 120 Hour Post-fertilization zebrafish Assay for Otic Vesicle Malformation (AID 2283639)
# Protocol: Tanguay_ZF_120hpf_legacy is a whole embryo, multiplexed endpoint assay using zebrafish larvae exposed for 120 hours post fertilization on a 96-well plate.Tanguay_ZF_120hpf_OTIC_legacy is one of one assay component(s) measured or calculated from the Tanguay_ZF_120hpf_legacy assay. It is designed to make measurements of zebrafish development as detected with brightfield microscopy of developing zebrafish embryos.Data from the assay component Tanguay_ZF_120hpf_OTIC_legacy was analyzed into 1 assay endpoints. This assay endpoint, Tanguay_ZF_120hpf_OTIC_legacy, was analyzed in the positive analysis fitting direction relative to DMSO as the negative control and baseline of activity. Using a type of morphology reporter, gain-of-signal activity can be used to understand changes in developmentals as they relate to the whole embryo. To generalize the intended target to other relatable targets, this assay endpoint is annotated to the zebrafish development intended target family, where the subfamily is otic vesicle morphogenesis.
# Zebrafish husbandry: Tropical 5D wild-type adult zebrafish were housed in at an approximate density of 1000 per 100 gallon tank at the Sinnhuber Aquatic Research Laboratory, Oregon State University, Corvallis, OR. Each tank was kept at standard laboratory conditions of 28C on a 14-h light/10-h dark photoperiod in fish water consisting of reverse osmosis water supplemented with a commercially available salt (Instant Ocean). Spawning funnels were placed into the tanks the night prior, and embryos were collected and staged. […] Ten microliters of each row of dilution plate 2 was added to 2 exposure plates. The final DMSO concentration used was 0.64% (vol/vol). Thirty-two embryos were also exposed to 5uM trimethyltin chloride (positive control). Plates were sealed to prevent evaporation and foil covered to reduce light exposure and kept in a 28C incubator. Embryos were statically exposed until 120 hpf. At 24 hpf, embryos were assessed for photomotor response using a custom photomotor response analysis tool (PRAT) and for developmental toxicity endpoints (MO24: mortality at 24 hpf, DP: developmental progression, SM: spontaneous movement, and NC: notochord distortion). At 120 hpf, locomotor activity was measured using Viewpoint Zebralab and assessed for 18 endpoints. Zebrafish acquisition and analysis program (ZAAP), a custom program designed to inventory, acquire, and manage zebrafish data, was used to collect developmental endpoints as either present or absent (i.e., binary responses were recorded). If mortality occurred for an embryo (at either 24 or 120 hpf), the non-mortality endpoints were not measured.
row,SMILES,outcome
1,CCCC(=NOCC)C1=C(O)CC(CC(C)SCC)CC1=O (stereo not given),inactive
2,O=c1n(Cl)c(=O)n(Cl)c(=O)n1Cl,inactive
3,COC(=O)N(C(=O)N1CO[C@@]2(C(=O)OC)Cc3cc(Cl)ccc3C2=N1)c1ccc(OC(F)(F)F)cc1,inactive
4,N#CN=C1SCCN1Cc1ccc(Cl)nc1,inactive
5,CN=C=S,inactive
6,CCNC(=O)NC(=O)C(C#N)=NOC,inactive
7,CC(C)=CC1C(C(=O)OCc2coc(Cc3ccccc3)c2)C1(C)C (stereo not given),inactive
8,COP(=S)(OC)Oc1ccc([N+](=O)[O-])c(C)c1,inactive
9,OC(c1ccc(Cl)cc1)(c1ccc(Cl)cc1)C(Cl)(Cl)Cl,inactive
10,CCCN(CC)CC1COC2(CCC(C(C)(C)C)CC2)O1 (stereo not given),inactive
11,CCNP(=S)(OC)O/C(C)=C/C(=O)OC(C)C (stereo not given),inactive
12,Nc1c(Cl)c(Cl)nc(C(=O)O)c1Cl,inactive
13,Cn1c(-c2ccccc2)cc(-c2ccccc2)[n+]1C,inactive
14,Clc1cccc(C(Cl)(Cl)Cl)n1,inactive
15,CS(=O)(=O)c1ccc(C(=O)C2C(=O)CCCC2=O)c([N+](=O)[O-])c1,inactive
16,CN/C(=N\[N+](=O)[O-])NCc1cnc(Cl)s1,inactive
17,O=C(Nc1ccccc1-c1ccc(Cl)cc1)c1cccnc1Cl,inactive
18,C=C(C)CN(CC)c1c([N+](=O)[O-])cc(C(F)(F)F)cc1[N+](=O)[O-],inactive
19,CCOC(=O)C(C)OC(=O)c1cc(Oc2ccc(C(F)(F)F)cc2Cl)ccc1[N+](=O)[O-] (stereo not given),inactive
20,CC1(C)CON(Cc2ccccc2Cl)C1=O,inactive

row,SMILES,outcome
1,CCCCC(O)(Cn1cncn1)c1ccc(Cl)cc1Cl (stereo not given),inactive
2,CCN(CC)c1nc(C)cc(OP(=S)(OC)OC)n1,inactive
3,CCSC(=O)N1CCCCCC1,inactive
4,COC(=O)NC(=S)Nc1ccccc1NC(=S)NC(=O)OC,inactive
5,Cc1cc(C)nc(Nc2ccccc2)n1,inactive
6,CCC(C)n1c(=O)[nH]c(C)c(Br)c1=O (stereo not given),inactive
7,COP(=O)(OC)O/C(C)=C/C(=O)N(C)C,inactive
8,CCCCC(C#N)(Cn1cncn1)c1ccc(Cl)cc1 (stereo not given),inactive
9,COc1cc(OC)nc(NC(=O)NS(=O)(=O)c2ncccc2OCC(F)(F)F)n1,inactive
10,Nc1c(Cl)c(F)nc(OCC(=O)O)c1Cl,inactive
11,O=C(O)c1c(Cl)ccc2cc(Cl)cnc12,inactive
12,Nc1cnn(-c2ccccc2)c(=O)c1Cl,inactive
13,Cc1c(COC(=O)[C@@H]2[C@H](/C=C(\Cl)C(F)(F)F)C2(C)C)cccc1-c1ccccc1,inactive
14,CS(=O)(=O)c1cc(C(F)(F)F)ccc1C(=O)c1cnoc1C1CC1,inactive
15,CNC(=O)N(C)c1nnc(C(C)(C)C)s1,inactive
16,CC1(C)C(C(=O)OC(C#N)c2cccc(Oc3ccccc3)c2)C1(C)C (stereo not given),inactive
17,CCCCOCN(C(=O)CCl)c1c(CC)cccc1CC,inactive
18,CCOP(=O)(OCC)Oc1nc(Cl)c(Cl)cc1Cl,inactive
19,CCOc1nc(F)cc2nc(S(=O)(=O)Nc3c(Cl)cccc3Cl)nn12,inactive
20,Cc1cnc(C2=NC(C)(C(C)C)C(=O)N2)c(C(=O)O)c1 (stereo not given),inactive
